This is a sample that favours compounds with a hit; in the whole collection about 0.41% have one here.
aGlu spleen mod = lysosomal alpha-glucosidase (human) modulation; P10253; human spleen homogenate, 4-MU-alpha-glucoside fluorescence; Potency, µM (top dose mostly 79.9 µM), without a hit: top-dose activity change, negative = inhibition, most hits filed as inhibitors; actives 0.006% (n = 240,000);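 also: potency is read from the fitted curve at half-maximal effect; 0% = enzyme with vehicle and -100% = no enzyme basal signal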
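Enzyme source: human spleen homogenate, 1 ug/well. Buffer 50 mM citric acid/K phosphate pH 5.0, 0.01% Tween-20. 4-MU-alpha-glucoside 1 mM; 37 C x 40 min; NaOH/glycine stop; fluorescence.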
GLA spleen mod = inhibitors or activators of human alpha-galactosidase in spleen homogenate; human spleen homogenate, 4MU-alpha-Gal fluorescence, 40 min; Potency, µM (series often up to 80 µM), without a hit: at the highest dose activity change, negative = inhibition, hits mostly inhibitors; actives 0.008% (n = 240,000); AID 2107; P06280;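 also: potency is read from the fitted curve at half-maximal effect; 0% = enzyme with vehicle and -100% = no enzyme basal signal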
Target sequence (P06280 32-429 limits assumed): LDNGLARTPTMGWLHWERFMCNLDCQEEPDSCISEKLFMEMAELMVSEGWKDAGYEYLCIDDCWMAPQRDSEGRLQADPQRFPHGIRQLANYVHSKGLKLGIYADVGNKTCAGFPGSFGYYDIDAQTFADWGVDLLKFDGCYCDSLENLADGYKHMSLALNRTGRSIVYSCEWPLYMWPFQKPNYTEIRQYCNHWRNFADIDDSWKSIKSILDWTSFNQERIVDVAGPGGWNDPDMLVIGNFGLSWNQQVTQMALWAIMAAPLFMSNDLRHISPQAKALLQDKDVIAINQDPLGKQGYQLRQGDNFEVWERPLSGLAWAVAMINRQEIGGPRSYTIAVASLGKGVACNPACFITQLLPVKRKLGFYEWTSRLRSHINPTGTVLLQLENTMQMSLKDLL
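qHTS titration in buffer at pH 5.0. Alpha-galactosidase activity in spleen homogenate was measured via 4-methylumbelliferone release from 1 mM fluorogenic substrate after 40 min at 37C and a pH 10 stop. AC50 came from Hill fits of control-normalized data.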
GAA inhib = alpha-glucosidase (human) inhibition; Potency, µM (highest dose often 76.9 µM), inactives show at the highest dose activity change, negative = inhibition, actives largely listed as inhibitors; purified human GAA, 4-MU-alpha-glucoside fluorescence; P10253; actives 0.005% (n = 200,000);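 also: potency is read from the fitted curve at half-maximal effect; plate controls were uninhibited enzyme wells for no effect and no-enzyme background for full effect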
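Human alpha-glucosidase, 4 nM, pre-mixed with test compounds before 400 uM 4-methylumbelliferyl substrate; 20 min room temperature at pH 5.0. Fluorescence read after pH 10 stop; AC50 values from Hill-equation fits.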
GAA glycogen = GAA glycogen-cleavage inhibition or activation; AID 2100; Potency, µM (doses to about 76.4 µM), without a hit: at the highest dose activity change, negative = inhibition, actives largely listed as inhibitors; actives 0.38% (n = 300,000); P10253; recombinant GAA, glycogen substrate, Amplex Red glucose oxidase fluorescence;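 also: potency is read from the fitted curve at half-maximal effect; 0% = full enzyme reaction and -100% = no-enzyme basal signal; the screen sought inhibitors and activators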
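qHTS, 1536-well; enzyme 4 nM final; cpd up to 77 uM; substrate bovine liver glycogen 30 ug; 50 mM citrate/phosphate pH 5.0, 0.01% Tween-20; 37 C, 40 min; Amplex Red detection 45 min RT; Hill fit → AC50.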
GLA inh pH 4.5 = alpha-galactosidase A (human) inhibition, pH 4.5; P06280; purified enzyme, 4-MU-alpha-Gal fluorescence, pH 4.5; activity change, negative = inhibition, % at 105 µM; 230,000 tested, under 10 active; AID 1467;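 also: 0% = full activity with enzyme and -100% = basal without enzyme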
N370S GC mod = N370S glucocerebrosidase modulation, Gaucher chaperone candidate. actives 0.092% (n = 330,000). AID 2101. Potency, µM (top dose mostly 59.4 µM), for the others: at the highest dose activity change, negative = inhibition, most hits filed as inhibitors. N370S GC spleen homogenate, 4MU-glucoside fluorescence;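 also: potency is read from the fitted curve at half-maximal effect; 0% = full enzyme activity and -100% = no enzyme basal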
* = called active by the depositor; ? = inconclusive; . = not tested or not shown; [ ] = remark or other dose. Calls follow the shape of the dose curve; as a rule, active = well fitted curve in the direction sought with a large enough effect; inconclusive = small, poorly fitted or top-dose-only effect, or another doubt; inactive = no such curve, though single readings can be large; an effect the other way counts as inactive or inconclusive.

SMILES	aGlu spleen mod	GLA spleen mod	GAA inhib	GAA glycogen	GLA inh pH 4.5	N370S GC mod
Cc1ccccc1NC(=O)CC1SC(=O)N(c2ccccc2)C1=O (stereo unspecified)	-7%	-8%	-10%	25µM*	-3	-1%
Cc1c(NC(=O)c2nn3c(C(F)(F)F)cc(-c4ccccc4)nc3c2Cl)c(=O)n(-c2ccccc2)n1C	-2%	5%	0%	-3%	-9	5%
S=C(NCc1ccncc1)Nc1ccccc1	3%	1%	5%	9%	3	-4%
Cc1ccc(N(CC(=O)Nc2ccc(Br)c(C)c2)S(=O)(=O)c2c(C)[nH]c(=O)[nH]c2=O)cc1	.	.	.	-14%[76.3 µM]	.	11µM*
Cc1cccc2nc(-c3ccco3)c(Nc3ccc4c(c3)OCO4)n12	4%	7%	-3%	?	3	-7%
Cc1ccc(C(=O)NC(=S)NNC(=O)CC#N)cc1	7%	6%	?	11µM*	0	-2%
CC1Cc2cc(/C(O)=C3/C(=O)C(=O)N(CCCN(C)C)C3c3ccncc3)ccc2O1 (stereo unspecified)	-5%	-6%	-2%	-4%	-5	-3%
COc1ccc(/C=N\NC(=O)C2=NNC(=O)C2C)cc1 (stereo unspecified)	-8%	-16%	5%	28µM*	10	-4%
Cc1ccn2c(Nc3ccc4c(c3)OCO4)c(-c3ccc(Cl)cc3)nc2c1	.	.	.	-13%[76.3 µM]	.	.
CCOc1cc(CNCCc2ccc(S(N)(=O)=O)cc2)ccc1OCc1ccccc1	-1%	-12%	?	2%	-3	6.3µM*
Oc1cc2c(cc1O)[C@@H](c1ccccc1)CNCC2	4%	4%	3%[15.4 µM]	1.8µM*	7	13%
CCCc1nnc2c(N(C)S(=O)(=O)c3ccccc3)nc3ccccc3n12	-6%	-7%	-5%	2%	-1	6%
CCC(C)NC(=O)CCSc1ccc(C)cc1 (stereo unspecified)	-17%	-1%	2%	4%	0	6%
O=[N+]([O-])c1cc(Cl)ccc1N1CCN(c2ccccc2O)CC1	-6%	-5%	-1%	8.8µM*	5	-10%
CC1Sc2ccc(S(=O)(=O)CCC(=O)Nc3ccc(C(C)C)cc3)cc2NC1=O (stereo unspecified)	.	.	.	.	.	6.3µM*
COc1cc(C2Nc3ccc4ncccc4c3C3=C2C(=O)CCC3)cc(OC)c1O (stereo unspecified)	-5%	-8%	-3%	45µM*	-7	-3%
CCOC(=O)/C(=N\Nc1cccc(C(F)(F)F)c1)N1CCOCC1	-2%	2%	-4%	?	-3	-2%
Nc1ccc2nc(N3CCOCC3)sc2c1	2%	1%	-3%	6.3µM*	-6	0%
Cc1ccc(C(=O)NNc2cc(N3CCCC3)nc(N3CCCC3)n2)cc1	0%	11%	6%	28µM*	6	-1%
C/C(=N\N1CCN(C2c3ccccc3-c3ccccc32)CC1)c1ccncc1	5%	-12%	?	28µM*	3	1%
O=C(COC(=O)CNC(=O)C1CCCCC1)Nc1ccc2c(c1)OCCO2	.	-1%	6%	-17%	4	2%
Cc1ccc2nc(-c3ccc(SCC(=O)O)nc3)[nH]c2c1	-1%	4%	3%	3%	-3	14%
O=c1c2ccccc2[nH]c2ccc(O)cc12	.	.	.	20µM*	.	-7%
COc1ccc(CNCc2c(F)cccc2F)cc1OC	.	.	.	-13%[76.3 µM]	.	-6%
CC12CCC(C(=O)NNc3ccc([N+](=O)[O-])cc3)(OC1=O)C2(C)C (stereo unspecified)	-4%	-4%	.	?	-14	-16%
CCOC(=O)c1ccc(NC(=O)c2ccc3c(c2)NC(=O)c2ccccc2S3)cc1	.	.	.	10%[76.3 µM]	.	.
Cc1ccc(O)c(Sc2cc(C)ccc2O)c1	-4%	0%	-10%	28µM*	-4	0%
C(=N\Nc1nc2ccccc2[nH]1)/c1c[nH]c2ccccc12	-1%	11%	-2%	22µM*	-3	-10%
C(=N\N1CCN(C2c3ccccc3-c3ccccc32)CC1)/c1ccncc1	-5%	-2%	2%	-10%	-6	-12%
CC(=O)N=c1sc2ccccc2n1C	1%	1%	-10%	6%	-6	6%
